The list is not random: actives were taken first. Their share in the collection is about 2%.
PfHsp40 rescue – compounds rescuing yeast from Plasmodium falciparum HSP40 toxicity; hit rate 0.68% among 340,000; growth rescue, % at 12.5 µM; S. cerevisiae expressing PfHsp40, growth rescue, ATP luminescence; in the data active means growth rescue above about 28%, passing the limit was not always enough; inconclusive means no clear call, values can overlap the other calls;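 further: yeast W303a lacking pdr1 and pdr3 grown in galactose medium; growth measured after three days at 30 °C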
Y pestis TopoI – blocks Yersinia pestis topoisomerase I activity. Y. pestis Topo-I cleavage product accumulation, plate reader. activity, % at 10 µM. hit rate 0.064% among 360,000. AID 504884; in the data active means activity above about 50%, passing the limit was not always enough; inconclusive means no clear call, values can overlap the other calls
CCHFV vOTU inh – blocks the CCHF virus ovarian tumor domain protease; hit rate 0.55% among 370,000; inhibition, % at 11.5 µM; CCHFV vOTU protease, Pep-AMC fluorescence; AID 651958; in the data active means inhibition above about 30%; further: 0% = vehicle wells with enzyme and 100% = no enzyme wells
PrPC TRFRET – reduces human prion protein on the cell surface | cell surface PrPC, TR-FRET read-out | P04156 | hit rate 0.43% among 370,000 | inhibition, % at 13.8 µM; in the data active means inhibition above about 24%; further: 0% = median of the test wells and 100% = reference compound wells
BJeLR viability – kills HRASV12-expressing BJeLR cells; BJeLR (HRASV12) viability, CellTiter-Glo ATP luminescence, 48 h; inhibition, % (test concentration not listed); hit rate 0.17% among 300,000; AID 1554; in the data active means inhibition above about 50%; inconclusive means no clear call, values can overlap the other calls
PrP UTR inh – inhibition of PrP 5' UTR reporter expression. cell-based PrP 5' UTR mRNA reporter, plate reader. inhibition, % (concentration not given with the values). hit rate 0.35% among 340,000; in the data active means inhibition above about 52%; further: 0 = median of the neutral control wells
* = called active by the depositor; ? = inconclusive; · = not tested or not shown; ! = not confirmed by another sample.

SMILES	PfHsp40 rescue	Y pestis TopoI	CCHFV vOTU inh	PrPC TRFRET	BJeLR viability	PrP UTR inh
Cc1ccc(-n2nc3cc(C)c(NC(=S)NC(=O)/C=C/c4ccco4)cc3n2)cc1	-0.3	20.3	-2.3	18.4	-2.9	-26.3
Cc1cc(C)c(S(=O)(=O)N2CCC(C(=O)NCc3ccc(Cl)cc3Cl)CC2)c(C)c1	38.4*	-9.7	-0.2	-3.5	0.0	-7.7
Cc1oc2ccc(OC(=O)N(C)C)cc2c1C(=O)OC(C)C	159.8*	21.2	-1.9	-6.0	5.4	-6.7
O=P(Nc1cccnc1)(Oc1ccccc1Cl)Oc1ccccc1Cl	411.4*	27.6	1.9	3.6	0.8	-19.9
CCCCNC(=O)C[C@H]1C[C@@]2(C(=O)OC)C(=C[C@H](C(C)(C)C)O[C@@H]2C)N(Cc2ccc3c(c2)OCO3)C1=O	·	·	23.9	3.7	·	·
C=CCNC(=O)C1CCN(c2cncnc2)CC1	·	·	4.6	-4.3	·	·
COc1cccc(C(=O)Oc2cc3c4c(c2)C(C)=CC(C)(C)N4C(=O)C3=O)c1	3.6	11.6	16.8	-24.8	14.9	-18.0
S=c1[nH]ncn2c1cc1oc3ccccc3c12	-0.1	10.7	-0.9	97.1*	0.7	-21.9
CC1(C)C[C@H]2C=C(C=O)[C@]3(C=O)C[C@]3(C)[C@H]2C1	-1.1	3.2	-1.9	-1.6	92.0*	-1.4
CCc1cc(=O)oc2c(C)c(OS(C)(=O)=O)ccc12	2.5	6.0	-14.1	4.8	7.5	-5.8
CCCCNS(=O)(=O)/C=C/c1ccccc1CCNC(=O)OC(C)(C)C	·	·	1.1	2.8	·	·
CN1C(=O)C2(N=c3ccccc3=N2)c2ccccc21	55.0*	2.7	·	·	-2.6	-13.0
Cc1cc(C)c2c(CCl)cc(=O)oc2c1	-0.5	1.7	-0.3	0.3	55.7*	-11.9
Cc1ccc(Cn2nc(C)c(NC(=O)c3cc(-c4ccco4)on3)c2C)cc1	0.0	3.8	·	·	3.1	-31.5
O=P(Oc1ccccc1)(Oc1ccccc1)C(O)c1ccc(Cl)cc1 (stereo not drawn)	140.2*	8.8	21.5	5.5	-21.9	3.2
CCCS(=O)(=O)c1c(S(=O)(=O)CCC)c2c(C)cccn2c1C(=O)N/N=C/c1cc(O)cc(O)c1	451.8*	-11.3	5.1	18.9	34.7	-4.5
O=S(=O)(O)c1cc(O)c2c(O)c(N=Nc3cc(Cl)ccc3O)c(S(=O)(=O)O)cc2c1	15.9	65.0*	·	·	20.9	-3.1
CCCn1cc(C(=O)Nc2ccc(Oc3cccnc3)cc2)c2ccccc21	·	·	4.9	12.4	·	·
COc1cc(C2CC=C(C(=O)O)C(c3ccccc3F)N2S(=O)(=O)c2ccc(C)cc2)cc(OC)c1OC (stereo not drawn)	·	·	-2.1	0.4	·	·
CC[C@H](C)C(=O)O[C@H]1C[C@@H](C)C=C2C=C[C@H](C)[C@H](CC[C@@H]3C[C@@H](O)CC(=O)O3)[C@H]21	69.0*!	41.1	-5.0	2.8	-6.3	-13.8
NC(=O)CN1CCN(C(=O)Nc2ccccc2)CC1	75.8*	6.1	2.8	-3.4	-6.2	-12.7
CCCN1CCCCC(NC(=O)c2ccc(-c3ccccc3)cc2)C1=O (stereo not drawn)	·	·	0.9	-3.4	·	·
CCc1ccc(NC(=O)CSc2ccccn2)cc1	61.6*	15.3	10.3	6.9	5.4	-71.5
O=C(Nc1nnc(S(=O)(=O)Cc2ccc(F)cc2)s1)c1ccccc1F	45.4*	-5.1	10.7	0.8	-2.8	-12.0
COC(=O)c1cc2c(c3c4cc(F)ccc4n(S(=O)(=O)c4ccc(OC)cc4)c13)C(=O)N(Cc1ccccc1OC)C2	·	·	-6.8	-3.7	·	·
SMILES	PfHsp40 rescue	Y pestis TopoI	CCHFV vOTU inh	PrPC TRFRET	BJeLR viability	PrP UTR inh
Cc1ccccc1Cn1cc(CCC(=O)N2CCOCC2)c2ccccc21	4.3	53.7*	-2.6	-1.7	-1.9	-12.0
Cc1nc(N2CCN(Cc3ccc(Cl)cc3)CC2)c2oc3ccccc3c2n1	1.0	-3.0	-5.2	-1.4	2.1	0.3
O=C(NC(=S)N1CCN(c2ccc(C(F)(F)F)cc2[N+](=O)[O-])CC1)c1cccs1	122.4*	-3.7	9.7	-2.4	-4.6	-10.0
Cc1ccc(S(=O)(=O)N2CC3(COC(C)(C)OC3)C[C@H]2CON2C(C)(C)CCCC2(C)C)cc1	·	·	·	9.3	·	·
C[C@@H]1C=CC(=O)O[C@@H]1c1ccc(Cl)cc1	·	·	1.9	2.4	76.6*	·
Cc1cc(Cl)ccc1OCc1n[nH]c(=S)n1C1CCCCC1	80.0*	11.1	16.6	2.4	-11.8	-18.8
COc1ccc2c(c1)[C@@H]1[C@H](CO2)[C@H](c2ccccc2)[C@]2(C)C(=O)Nc3ccc(C)cc3C(=O)N12	12.6	7.5	·	·	·	-22.1
C[C@@]12CCC=C[C@H]1[C@H](c1ccc3ccccc3c1Br)N(Cc1ccccc1)C2=O	64.6*	39.4	3.2	-6.0	-6.6	-9.6
Cc1cc(C)c2c(=O)n3c(nc2c1)C(Cc1ccc(O)cc1)NC(=O)c1cc2ccccc2cc1-3 (stereo not drawn)	·	58.7*	11.6	14.4	·	·
CCCOc1ccc(C(=O)C(c2ccccc2)N2CCOCC2)cc1 (stereo not drawn)	0.7	24.7	1.4	4.0	-0.2	-21.9
O=c1oc(-c2ccccc2)cc(Cl)c1Cl	556.2*	4.9	0.4	-2.6	22.7	-27.5
COC(=O)CC#C[C@H](C)[C@@H](NS(C)(=O)=O)C(C)(C)COCc1ccccc1	·	·	6.6	-4.0	·	·
O=C(CCCOc1ccccc1)Nc1cccc(S(=O)(=O)N2CCCCC2)c1	-0.1	27.4	2.6	3.7	·	-36.8
Cc1nc2ccc(C(=O)NCc3ccc4c(c3)OCO4)cc2s1	588.9*	-10.0	-3.1	1.1	0.5	-9.9
CC1(C)c2ccccc2-n2c1cc1oc(=O)cc(O)c1c2=O	59.7*	6.0	17.0	5.1	-4.0	-6.4
CSc1cc(-c2ccccc2)n(Cc2ccccc2Cl)c(=O)c1C#N	-0.4	3.0	3.6	-6.4	51.1*	-26.2
COc1ccc(-c2noc(C3CCCN(C(=O)N[C@@H]4C[C@H]4c4ccccc4)C3)n2)cc1 (stereo partly drawn)	·	·	4.1	2.2	·	·
O=C(N[C@H](C(=O)N1CCC[C@H]1C(=O)NCCc1ccccc1Cl)C1CCCCC1)c1ccc(Cl)c(Cl)c1	·	·	15.2	7.0	·	·
CCCOc1ccc(/C(O)=C2/C(=O)C(=O)N(CCOC)C2c2cccnc2)cc1 (stereo not drawn)	·	·	4.8	-2.9	-0.4	·
CCN1CCN(C2=C(NS(=O)(=O)c3ccc(C)cc3)C(=O)c3ccccc3C2=O)CC1	1.1	-13.8	43.6*	-52.2	-8.0	-25.1
Cc1ccc(CNC(=O)CSc2ccc(-c3cccs3)nn2)cc1	0.2	-8.6	-0.7	7.8	6.1	0.6
COc1ccc(S(=O)(=O)N(CC(=O)N/N=C/c2cccs2)c2ccc(C)cc2)cc1OC	1.1	5.7	15.3	-1.3	2.7	-4.8
Nc1[nH]c(=O)ncc1F	370.1*	-3.1	-6.4	2.4	9.2	-0.3
CC(NC(=O)CCC(=O)c1cccs1)c1ccccc1 (stereo not drawn)	-0.2	-2.0	-6.5	-3.5	7.0	-6.9
CC(Oc1cccc(Cl)c1)C(=O)Nc1ccccc1N1CCCCC1 (stereo not drawn)	0.2	33.9	25.1	-1.2	3.6	-11.3
CCOC(=O)c1ccc(N2C(=O)CC(N3CCCC(C)C3)C2=O)cc1 (stereo not drawn)	584.6*	-7.2	-26.5	7.6	-10.4	-9.4
CC(C)C[C@H](NC1(C(=O)NC2CCCCC2)CCCCC1)C(=O)NCC(c1ccccc1)c1ccccc1	·	·	·	-0.1	·	·
